Assay outcomes from PubChem BioAssay.
A selection: hits, their analogues and other compounds. The true share with any hit is near 2.4%.
TsaE inh: YjeE (TsaE) inhibition, E. coli; purified YjeE enzyme, qHTS inhibition assay; AID 605; hit rate 0.05% among 71,000; Potency, µM
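Purified YjeE (10 uM) with BODIPY Texas Red-labeled ADP probe (2 uM); compounds pin-transferred, 15 min at room temperature. Binding inhibition read as decreased fluorescence polarization; ADP titration as control.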
BRCT inh red: inhibitors of human BRCA1 BRCT-phosphoprotein interaction (red fluorophore); AID 892; Potency, µM (doses to about 76.9 µM), most hits filed as inhibitors; hit rate 0.03% among 75,000; BRCT-phosphopeptide binding, red fluorescence polarization
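Rhodamine-labelled pBACH1 10-mer (100 nM) bound to BRCT domain (100 nM) at pH 7.3; compounds incubated 12 min room temperature, polarization read. Free peptide defines full inhibition; unlabelled decapeptide titrated as control.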
ERK AVP inh: vasopressin-driven ERK pathway inhibition | HEK293-V1b, vasopressin-stimulated pERK AlphaScreen | Potency, µM (highest dose often 57.5 µM), actives largely listed as inhibitors | hit rate 0.99% among 72,000; note: nearly all actives have a fitted effect of over 55% in size
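Overnight-seeded V1b-HEK293 cells in 1% FBS got compound, then vasopressin (25 nM final, 5 min, 37C), then lysis buffer. AlphaScreen detection of phospho-ERK; activity normalized to basal and full-stimulation controls.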
ALOX15 inhib: blocks human 15-lipoxygenase activity. P16050. purified 15hLO-1, xylenol orange hydroperoxide absorbance. Potency, µM (highest dose often 57.1 µM), usual class: inhibitors. hit rate 1.4% among 74,000. AID 887; note: nearly all actives have a fitted effect of over 55% in size
Target sequence (P16050 whole entry, looked up): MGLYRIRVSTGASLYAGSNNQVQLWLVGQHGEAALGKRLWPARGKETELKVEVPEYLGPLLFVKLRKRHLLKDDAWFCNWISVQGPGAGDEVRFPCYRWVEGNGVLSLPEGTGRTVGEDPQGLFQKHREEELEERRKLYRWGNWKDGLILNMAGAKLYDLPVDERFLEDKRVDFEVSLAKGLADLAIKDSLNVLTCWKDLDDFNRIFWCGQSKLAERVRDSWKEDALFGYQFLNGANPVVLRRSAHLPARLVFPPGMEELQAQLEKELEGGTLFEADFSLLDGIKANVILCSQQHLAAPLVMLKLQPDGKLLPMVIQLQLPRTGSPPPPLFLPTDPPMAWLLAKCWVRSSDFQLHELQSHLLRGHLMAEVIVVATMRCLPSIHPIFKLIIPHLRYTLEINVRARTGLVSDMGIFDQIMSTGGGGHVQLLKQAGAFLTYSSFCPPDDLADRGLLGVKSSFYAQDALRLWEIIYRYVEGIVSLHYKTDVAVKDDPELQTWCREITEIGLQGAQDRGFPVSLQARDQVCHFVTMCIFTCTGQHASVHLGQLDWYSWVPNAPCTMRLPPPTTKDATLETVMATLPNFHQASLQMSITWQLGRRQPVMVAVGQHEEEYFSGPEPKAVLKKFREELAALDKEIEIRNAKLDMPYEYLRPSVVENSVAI
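Readout: Fe(III)-xylenol orange absorbance, 573-to-405 nm ratio as reaction progress. Enzyme 40 nM purified human 15hLO-1, substrate 50 uM arachidonic acid, 6 min RT after 15 min compound preincubation; Hepes pH 7.5 buffer with Triton X-100.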
BRCT PPI green: blocks human BRCA1 BRCT binding to phosphopeptide, green readout; Potency, µM (doses to about 76.9 µM), hits mostly inhibitors; P38398; BRCA1 BRCT-phosphopeptide binding, green fluorescence polarization; hit rate 0.05% among 75,000
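Fluorescence polarization: His-tagged BRCT (~35 kDa BRCA1 C-terminus, 250 nM) bound to 100 nM fluorescein-labeled phosphorylated 10-aa BACH1 peptide, pH 7.3 phosphate buffer with DTT and Tween 20. Compounds incubated 12 min at room temperature; inhibition read as lowered polarization.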
Pol III holo inh: DNA polymerase III holoenzyme inhibition; reconstituted DNA polymerase III holoenzyme replication, biochemical; Potency, µM (highest dose often 57.1 µM); hit rate 0.25% among 71,000
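Reconstituted *E. coli* holoenzyme (0.35 nM Pol III, 1 nM beta, 154 nM SSB, 2 nM primase) was preincubated with compound for 15 min at RT. Synthesis on 1.4 nM ssM13Gori ran 35 min, then was stopped with PicoGreen/EDTA and read as dsDNA fluorescence.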
Numbers stand for hits; . = inactive; ? = inconclusive; / = no result shown; ! = a repeat was not active; [ ] = dose if it differs, or a comment. Calls come from the whole dose curve; as a rule, active = well fitted curve in the direction sought with a large enough effect; inconclusive = small, poorly fitted or top-dose-only effect, or another doubt; inactive = no such curve, though single readings can be large; an effect the other way counts as inactive or inconclusive.

SMILES | TsaE inh | BRCT inh red | ERK AVP inh | ALOX15 inhib | BRCT PPI green | Pol III holo inh
Cc1cnc(NC(=O)c2ccc(-c3nc4ccccc4s3)o2)s1 | . | . | 20µM | ? | . | .
Cc1cccc(-c2noc(CCC(=O)Nc3ccccc3)n2)c1 | . | . | ? | . | . | .
Nc1ncnc2c1ncn2[C@H]1O[C@@H](CO)[C@@H](O)[C@H]1N | . | .[15.4 µM] | .[11.5 µM] | .[11.4 µM] | .[15.4 µM] | .[11.4 µM]
NC1(C(=O)O)CCC1 | . | . | . | . | . | .
COc1ccc(CNc2ncnc3ccc(-c4ccc5c(c4)OCO5)cc23)c(OC)c1 | . | . | ? | ? | . | .
Nc1ccc(N2CCCCCC2)cc1 | . | . | . | 3.2µM | . | .
CCOC(=O)CSC1=C(C#N)C(c2ccccc2F)C(C(C)=O)=C(C)N1 (centres undefined) | . | . | . | . | . | .
N#C/C(=C\c1ccc(O)c(O)c1)C(=O)NCCCCc1ccccc1 | . | . | 39.8µM | 1.58µM | . | .
COc1cc(CNc2ccc3[nH]c(=O)[nH]c3c2)ccc1OCC(=O)NC(C)(C)C | . | . | ? | 25.1µM | . | .
COc1ccc(-c2oc3ccccc3c(=O)c2O)cc1 | / | . | . | . | . | /
COc1ccc(C2Nc3ccccc3C(=O)N2Cc2ccco2)cc1COc1ccc(NC(C)=O)cc1 (centres undefined) | . | . | . | 15.8µM | . | .
Cn1c(CSc2nc3ccc(Br)cc3[nH]2)nc2ccccc21 | . | . | 20µM | . | . | .
CC1=C(C(=O)Nc2ccccn2)C(c2cccnc2)n2nnnc2N1 (centres undefined) | . | . | . | . | . | .
O=C1CC(c2ccc(O)c(O)c2)Oc2cc(O)cc(O)c21 (centres undefined) | / | . | ? | 10µM | .[3.08 µM] | /
CC(=O)NCCc1ccc(O)c(O)c1 | . | . | . | . | . | .
COc1cc(C2c3[nH]c4ccccc4c3CC3C(=O)N4C(Cc5c([nH]c6ccccc56)C4c4cc(OC)c(OC)c(OC)c4)C(=O)N32)cc(OC)c1OC (centres undefined) | / | .[15.4 µM] | .[11.5 µM] | .[11.4 µM] | .[15.4 µM] | /
CC(=O)N1CCN(c2ccc(NC(=O)c3ccc(C(C)(C)C)cc3)cc2)CC1 | . | . | ? | . | . | .
CCCCCCSC1=C(C#N)C(c2ccc(C)o2)CC(=O)N1 (centres undefined) | . | . | . | 25.1µM | . | .
N#Cc1nc(Cc2ccccc2)oc1N1CCN(c2ccccc2)CC1 | . | . | 25µM | . | . | .
CCOC(=O)[C@]1(C(NC(=O)OC)c2ccco2)CCCC1=O (some centres undefined) | / | .[15.4 µM] | .[11.5 µM] | .[11.4 µM] | .[15.4 µM] | /
Cc1ccc(S(=O)(=O)N=Nc2c(O)[nH]c3cc(O)c(C(=O)O)cc23)cc1 | . | .[15.4 µM] | .[11.5 µM] | .[11.4 µM] | .[15.4 µM] | .[11.4 µM]
CC(C)(C)c1csc(NC(=O)c2ccc(Cl)s2)n1 | . | . | . | . | . | .
COc1cccc(Nc2ncc3nc(-c4cc(F)cc(F)c4)c(=O)n(CCC#N)c3n2)c1 | . | . | . | . | . | .
COc1ccccc1O | . | . | . | . | . | .
Cc1noc(C)c1COC(=O)Cc1ccc(Cl)c(Cl)c1 | . | . | . | 25µM | . | .
SMILES | TsaE inh | BRCT inh red | ERK AVP inh | ALOX15 inhib | BRCT PPI green | Pol III holo inh
CC1CCC2C(C)(C)C3CC12CC[C@]3(C)O (some centres undefined) | / | . | . | ? | . | /
CC1CN(Cc2nc3c(c(=O)n(C)c(=O)n3C)n2CC(=O)c2ccccc2)CC(C)O1 (centres undefined) | . | . | . | . | . | .
C[C@@]12C(=O)OC(=O)[C@@]1(C)C1CCC2O1 | / | . | 3.2µM | . | . | /
O=C1c2ccccc2-c2n[nH]c3cccc1c23 | . | . | 10µM | . | . | .
O=C1c2ccccc2C(=O)c2c1ccc(O)c2O | / | . | ? | 10µM | . | /
CCN(CC)c1ccc(C(=S)N2CCN(c3ccccc3)CC2)cc1 | . | . | 32µM | . | . | ?
CCn1c(=O)cc(SCC(=O)N2CCOCC2)c2ccccc21 | . | . | . | . | . | .
CC(C)NC(=O)N1CC[C@@]2(CCCN(S(=O)(=O)c3ccccc3)C2)C1 | . | . | . | . | . | .
NC(=O)[C@@H]1CCCN1Cc1ccc2c(c1)OCO2 | . | .[15.4 µM] | .[11.5 µM] | .[11.4 µM] | .[15.4 µM] | .[11.4 µM]
CCOc1ccc(CNc2ccc(N3CCCC3)cc2)cc1 | . | . | ? | 3.2µM | . | .
COc1ccc(CCNC(=O)CN2CCN(c3cccc(Cl)c3)CC2)cc1OC | . | . | 20µM | . | . | .
N.N.N.N.N.N.N.N.N.N.N.N.N.N.O.O.[Ru].[Ru].[Ru] | 79µM | . | 16µM | . | . | 32µM
C/C=C\C[C@H](C)[C@H](O)[C@H]1C(=O)N[C@@H](CC)C(=O)N(C)CC(=O)N(C)[C@@H](CC(C)C)C(=O)N[C@@H](C(C)C)C(=O)N(C)[C@@H](CC(C)C)C(=O)N[C@@H](C)C(=O)N[C@@H](C)C(=O)N(C)[C@@H](CC(C)C)C(=O)N(C)[C@@H](CC(C)C)C(=O)N(C)[C@@H](C(C)C)C(=O)N1C | . | . | . | ? | . | .
CC(=O)Nc1ccc(-c2ccccc2)s1 | . | . | . | . | . | .
C=CC[C@@H]1C=C[C@@H](O/N=C\[C@@H](NS(=O)(=O)c2ccc(C)cc2)[C@H](C)/C=C\CC(=O)OC)[C@@H](CO)O1 | / | .[15.4 µM] | .[11.5 µM] | .[11.4 µM] | .[15.4 µM] | /
COc1ccc(-c2nc3cnc(Nc4cccc(OC)c4)nc3n(C)c2=O)cc1 | . | . | ? | . | . | .
c1cncc(-c2nc(N3CCCCCC3)c3ccccc3n2)c1 | . | . | 20µM | . | . | .
CN1CCN(c2ncc3nc(-c4ccccc4)c(=O)n(CCc4ccccc4)c3n2)CC1 | . | . | . | ? | . | .
O=c1c(O)c(-c2ccc(O)c(O)c2)oc2ccccc12 | . | . | ? | 2µM | . | ?
COC(=O)c1ccc(C(/C=C/[C@@H](C)C(=O)NCc2ccccc2)NC(=O)OCc2ccccc2)cc1 (some centres undefined) | . | . | . | . | . | .
CO[C@@H]1/C=C\CC(=O)N2CCC[C@@H]2C(=O)OC[C@H](C)C(=O)OC[C@H]1C | / | .[15.4 µM] | .[11.5 µM] | .[11.4 µM] | .[15.4 µM] | /
C=CCn1c(SCC(=O)NCc2ccco2)nc2sc3c(c2c1=O)CCCCC3 | . | . | . | . | . | .
